High-throughput results (PubChem)
This is a sample that favours compounds with a hit; in the whole collection about 2.2% have one here.
miR-122 sensor: inhibitors of miR-122 in Huh7 cells. Huh7 miR-122 Renilla luciferase sensor, 48 h; neutral wells = 0, positive control = 100. activation (reporter increase), % at 12.5 µM. actives 0.3% (n = 340,000);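 active means mean replicate activation score at least 90 and every replicate individually at or above 90; inconclusive means only one of the two criteria met; inactive means neither criterion met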;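 further: higher luciferase means less miR-122 activity so hits act as miR-122 inhibitors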
PvdQ acylase: blocks Pseudomonas aeruginosa PvdQ acylase activity. inhibition, % at 10 µM. purified PvdQ acylase, fluorescence plate reader. actives 0.063% (n = 340,000); in the data active means inhibition above about 30%, passing the limit was not always enough; inconclusive means no clear call, values can overlap the other calls
C2C12 statin: suppressors of simvastatin-induced myotoxicity in C2C12 myotubes | actives 0.78% (n = 330,000) | AID 602340 | rescue of ATP level, % at 7.49 µM | ATP luminescence, 48 h; scaled: DMSO 0, geranylgeraniol control 100;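 active means mean ATP rescue above about 67%, or every replicate alone reaching that limit, limit read from the data, passing the limit was not always enough; inconclusive means no clear call, values can overlap the other calls; inactive means mean under the limit and some replicate under it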;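 further: myotubes were challenged with 10 µM simvastatin during compound exposure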
DENV2 CPE: inhibitors of DENV2 cytopathic effect; DENV2-infected cells, cytopathic effect rescue, plate reader; CPE inhibition, % at 9.99 µM; actives 1.7% (n = 350,000); AID 651640; in the data active means CPE inhibition above about 20%, passing the limit was not always enough; inconclusive means no clear call, values can overlap the other calls; tested in BHK-21 cells
PGC1a acetyl inh: modulators of PGC1a acetylation | U2OS PGC1a acetylation, AlphaScreen anti-acetyl-lysine; with virally co-expressed GCN5 acetyltransferase | inhibition, % at 15.6 µM | actives 0.17% (n = 350,000) | AID 651687;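 active means every replicate shows inhibition of at least 40%; inconclusive means mean inhibition at least 40% but some replicate below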
Hits are given with their value.

`COCC(=O)N(C)C[C@H]1Oc2ncc(C#CCC3CCCC3)cc2C(=O)N([C@@H](C)CO)C[C@H]1C` gave miR-122 sensor inactive, C2C12 statin inactive, DENV2 CPE inactive and PGC1a acetyl inh inactive.
Screening CC(C)CCCN1CCN=C1Nc1ccccc1 returned PvdQ acylase inactive, C2C12 statin inactive and DENV2 CPE 26.7.
`C[C@@H]1CCCCO[C@H](CN(C)Cc2ccc(C(F)(F)F)cc2)[C@H](C)CN([C@@H](C)CO)C(=O)c2cc(NC(=O)c3ccncc3)ccc2O1` gave miR-122 sensor inactive, C2C12 statin 76 and DENV2 CPE inactive.
`COC(=O)c1ccc([C@H]2CC(=O)O2)cc1` gave miR-122 sensor inactive, PvdQ acylase inactive, C2C12 statin inactive, DENV2 CPE 76.0 and PGC1a acetyl inh inactive.
For C[C@H]1CCCCO[C@H](CN(C)C(=O)Nc2cccc3ccccc23)[C@@H](C)CN([C@@H](C)CO)C(=O)c2cc(NS(=O)(=O)c3ccc(Cl)cc3)ccc2O1 the results were miR-122 sensor inactive, C2C12 statin inactive, DENV2 CPE 44 and PGC1a acetyl inh inactive.
Screening COc1ccc(NC(=O)Nc2cccc3c2O[C@H](CN(C)Cc2ccc(-c4ccccc4)cc2)[C@@H](C)CN([C@@H](C)CO)C3=O)cc1 returned DENV2 CPE inactive and PGC1a acetyl inh inactive.
For CCCNC(=S)NNC(=O)c1cc(C2CC2)nc2ccccc12 the results were miR-122 sensor inactive, PvdQ acylase inactive, C2C12 statin inactive and DENV2 CPE 25.
For CCNC(=O)C[C@@H]1CC[C@@H]2[C@H](COC[C@@H](O)CN2C(=O)Nc2ccc3c(c2)OCO3)O1 the results were miR-122 sensor inactive, C2C12 statin inactive, DENV2 CPE inactive and PGC1a acetyl inh inactive.
`CC(C)Sc1nc(SCC(=O)O)c2c3c(sc2n1)COC(C)(C)C3` gave miR-122 sensor inactive, PvdQ acylase inactive, DENV2 CPE inactive and PGC1a acetyl inh inactive.
COc1ccccc1-c1ccccc1[C@H]1[C@@H](CO)N(C(=O)C2CC2)[C@H]1C#N was read as DENV2 CPE inactive and PGC1a acetyl inh inactive.
For CC(=O)c1cccc(NC(=O)NCc2cccs2)c1 the results were miR-122 sensor 103.3, PvdQ acylase inactive, C2C12 statin inactive and PGC1a acetyl inh inactive.
Screening C[C@H](CO)N1C[C@H](C)[C@@H](CN(C)C(=O)Nc2cccc3ccccc23)OCCCC[C@H](C)Oc2ccc(NS(=O)(=O)c3ccc(Cl)cc3)cc2C1=O returned miR-122 sensor inactive, C2C12 statin inconclusive, DENV2 CPE inactive and PGC1a acetyl inh inactive.
For CN(C)CCNc1oc(COc2ccc(-c3ccccc3)cc2)nc1C#N the results were PvdQ acylase inactive, C2C12 statin inactive, DENV2 CPE inactive and PGC1a acetyl inh 58.
`O=C(C[C@@H]1C[C@@H]2c3cc(NC(=O)Nc4ccccc4F)ccc3O[C@@H]2[C@H](CO)O1)NC1CCCC1` gave miR-122 sensor inactive, C2C12 statin inactive, DENV2 CPE 49.2 and PGC1a acetyl inh inactive.
COc1ccc(NC(=O)C(Cl)=C(Cl)Cl)cn1 was read as miR-122 sensor inactive, PvdQ acylase inactive, DENV2 CPE inactive and PGC1a acetyl inh inactive.
For C[C@@H]1CN([C@@H](C)CO)C(=O)c2cc(NC(=O)Nc3cccc4ccccc34)ccc2O[C@@H]1CN(C)Cc1ccc(C(=O)Nc2ccccc2N)cc1 the results were miR-122 sensor inactive, C2C12 statin 137, DENV2 CPE inconclusive and PGC1a acetyl inh inactive.
Screening O=C(C[C@H]1C[C@H]2c3cc(NC(=O)C4CCOCC4)ccc3O[C@H]2[C@H](CO)O1)NCc1ccc(Cl)cc1 returned miR-122 sensor inactive, C2C12 statin inactive, DENV2 CPE inactive and PGC1a acetyl inh inactive.
C[C@@H]1CN([C@@H](C)CO)C(=O)Cc2cc(NC(=O)Cn3cnnn3)ccc2O[C@H]1CN(C)Cc1ccc(C(=O)Nc2ccccc2N)cc1 was read as DENV2 CPE inactive and PGC1a acetyl inh inactive.
Screening CCCNC(=O)N[C@H]1CC[C@H](CCn2cc(-c3cccc(F)c3)nn2)O[C@H]1CO returned C2C12 statin inactive, DENV2 CPE inactive and PGC1a acetyl inh inactive.
Screening Cc1cc(C[n+]2cc(Br)ccc2N)c2ncccc2c1 returned PvdQ acylase inactive, DENV2 CPE 35 and PGC1a acetyl inh inactive.
`O=S(=O)(NC1CCCCCC1)c1cccc(Cl)c1` gave PvdQ acylase inactive, C2C12 statin inactive, DENV2 CPE inactive and PGC1a acetyl inh inactive.
O=C(Nc1ccccc1)c1cccc(N2C(=O)CCC2=O)c1 was read as miR-122 sensor inactive, PvdQ acylase inactive, C2C12 statin 96.6 and PGC1a acetyl inh inactive.
For O=C(NCC[C@H]1CC[C@H](NC(=O)c2cnccn2)[C@@H](CO)O1)Nc1ccc(F)cc1 the results were C2C12 statin inactive, DENV2 CPE 22.1 and PGC1a acetyl inh inactive.
Screening O=C(C[C@@H]1C[C@@H]2c3cc(NC(=O)Nc4ccccc4F)ccc3O[C@@H]2[C@@H](CO)O1)NC1CCCC1 returned miR-122 sensor inactive, C2C12 statin inactive, DENV2 CPE inactive and PGC1a acetyl inh inactive.
Screening C[C@@H]1CCCCO[C@@H](CN(C)C(=O)Cc2ccccc2)[C@@H](C)CN([C@@H](C)CO)C(=O)c2cc(NS(=O)(=O)c3ccc(Cl)cc3)ccc2O1 returned miR-122 sensor inactive, DENV2 CPE inactive and PGC1a acetyl inh inactive.
C[C@H](CO)N1C[C@H](C)[C@@H](CN(C)Cc2ccc(-c3ccccc3)cc2)Oc2ccc(NC(=O)CCCCCC(=O)Nc3ccccc3N)cc2CC1=O was read as miR-122 sensor inactive, C2C12 statin 88, DENV2 CPE inactive and PGC1a acetyl inh inactive.
`Oc1ccc(N2CCN(c3nnnn3-c3ccccc3)CC2)cc1` gave miR-122 sensor inactive, PvdQ acylase inactive, C2C12 statin inactive, DENV2 CPE inactive and PGC1a acetyl inh inactive.
Screening CCSCCNC(=O)c1cc(-n2cnnc2)ccc1Cl returned miR-122 sensor inactive, PvdQ acylase inactive, C2C12 statin inactive and PGC1a acetyl inh inactive.
For CCC(=O)NC[C@@H]1[C@@H](c2ccc(C3=CCCC3)cc2)[C@@H](CO)N1C(=O)CC the results were DENV2 CPE inactive.
For CC(C)C#Cc1ccc([C@@H]2[C@H]3CN(CC4CC4)CCCCN3[C@H]2CO)cc1 the results were miR-122 sensor inactive, DENV2 CPE 26 and PGC1a acetyl inh inactive.
